Source: the supplement of paper PMC10849652
About 7,900 targets were measured; listed, in parts, are those with a hit and a random draw of the rest. About 0.6% of all pairs of compound and target were hits. A number with no mark means an inactive call.

Columns and labels:
Test in all cases: log2 fold change, soluble protein after heating vs DMSO (PISA); higher = thermal stabilisation; K562 cells, 10 uM, 30 min; active = over 0.2 and 3.5 SD of the protein, either way, in both replicates (recomputed)
ZER1 = ZER1 (UniProt Q7Z7L7)
How it was run: (§1)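 Thermal stability values are relative to control samples and come from duplicates. They are expressed as log2 fold changes. For measurement, K562 cells (2×10^6 cells/mL) received 10 μM compound for 30 min, and aliquots were heated for 3 min over 48°C-58°C, pooled, and extracted at 4°C in PBS with 0.5% NP-40. Soluble protein, the supernatant after 21,000xg for 90 min, was quantified by TMTpro 16plex LC-MS/MS with equalised channel sums.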

ZFAND5 = ZFAND5 (UniProt O76080)
How it was run: as §1

ZFAND6 = ZFAND6 (UniProt Q6FIF0)
How it was run: as §1

ZFP91 = ZFP91 (UniProt Q96JP5)
How it was run: as §1

ZFPL1 = ZFPL1 (UniProt O95159)
How it was run: as §1

ZMAT2 = ZMAT2 (UniProt Q96NC0)
How it was run: as §1

ZMYM1 = ZMYM1 (UniProt Q5SVZ6)
How it was run: as §1

ZMYM3 = ZMYM3 (UniProt Q14202)
How it was run: as §1

ZNF143 = ZNF143 (UniProt P52747)
How it was run: as §1

ZNF217 = ZNF217 (UniProt O75362)
How it was run: as §1

ZNF239 = ZNF239 (UniProt Q16600)
How it was run: as §1

ZNF277 = ZNF277 (UniProt Q9NRM2)
How it was run: as §1

ZNF511 isoform 1 = ZNF511 isoform 1 (UniProt Q8NB15)
How it was run: as §1

ZNF512 = ZNF512 (UniProt Q96ME7)
How it was run: as §1

ZNF579 = ZNF579 (UniProt Q8NAF0)
How it was run: as §1

ZNF609 = ZNF609 (UniProt O15014)
How it was run: as §1

ZNF622 = ZNF622 (UniProt Q969S3)
How it was run: as §1

ZRANB2 = ZRANB2 (UniProt O95218)
How it was run: as §1

ZEB2 = ZEB2 (UniProt O60315)
How it was run: as §1

ZNF580 = ZNF580 (UniProt Q9UK33)
How it was run: as §1

Chain of ZFAND5 (O76080 whole entry, looked up): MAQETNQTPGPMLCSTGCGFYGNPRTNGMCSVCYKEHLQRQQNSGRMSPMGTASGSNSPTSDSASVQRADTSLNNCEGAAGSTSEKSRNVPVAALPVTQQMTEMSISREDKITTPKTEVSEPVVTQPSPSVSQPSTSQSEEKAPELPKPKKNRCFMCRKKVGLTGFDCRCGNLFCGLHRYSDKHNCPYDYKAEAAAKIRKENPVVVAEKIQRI
Chain of ZNF580 (Q9UK33 whole entry, looked up): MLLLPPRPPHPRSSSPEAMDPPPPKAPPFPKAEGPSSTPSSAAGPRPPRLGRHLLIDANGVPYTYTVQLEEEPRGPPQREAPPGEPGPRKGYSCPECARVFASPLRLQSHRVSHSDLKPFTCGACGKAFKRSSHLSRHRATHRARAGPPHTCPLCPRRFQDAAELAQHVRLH
Chain of ZRANB2 (O95218 whole entry, looked up): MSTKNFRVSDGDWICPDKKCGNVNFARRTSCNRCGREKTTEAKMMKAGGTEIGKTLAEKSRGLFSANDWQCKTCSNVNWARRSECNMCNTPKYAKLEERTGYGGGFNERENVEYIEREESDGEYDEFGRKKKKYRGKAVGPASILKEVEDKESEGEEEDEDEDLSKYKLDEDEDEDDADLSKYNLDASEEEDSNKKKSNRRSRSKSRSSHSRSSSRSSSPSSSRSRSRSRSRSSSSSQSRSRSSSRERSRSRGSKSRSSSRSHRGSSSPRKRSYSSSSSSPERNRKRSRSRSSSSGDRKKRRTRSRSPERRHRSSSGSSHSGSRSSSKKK
Chain of ZEB2 (O60315 whole entry, looked up): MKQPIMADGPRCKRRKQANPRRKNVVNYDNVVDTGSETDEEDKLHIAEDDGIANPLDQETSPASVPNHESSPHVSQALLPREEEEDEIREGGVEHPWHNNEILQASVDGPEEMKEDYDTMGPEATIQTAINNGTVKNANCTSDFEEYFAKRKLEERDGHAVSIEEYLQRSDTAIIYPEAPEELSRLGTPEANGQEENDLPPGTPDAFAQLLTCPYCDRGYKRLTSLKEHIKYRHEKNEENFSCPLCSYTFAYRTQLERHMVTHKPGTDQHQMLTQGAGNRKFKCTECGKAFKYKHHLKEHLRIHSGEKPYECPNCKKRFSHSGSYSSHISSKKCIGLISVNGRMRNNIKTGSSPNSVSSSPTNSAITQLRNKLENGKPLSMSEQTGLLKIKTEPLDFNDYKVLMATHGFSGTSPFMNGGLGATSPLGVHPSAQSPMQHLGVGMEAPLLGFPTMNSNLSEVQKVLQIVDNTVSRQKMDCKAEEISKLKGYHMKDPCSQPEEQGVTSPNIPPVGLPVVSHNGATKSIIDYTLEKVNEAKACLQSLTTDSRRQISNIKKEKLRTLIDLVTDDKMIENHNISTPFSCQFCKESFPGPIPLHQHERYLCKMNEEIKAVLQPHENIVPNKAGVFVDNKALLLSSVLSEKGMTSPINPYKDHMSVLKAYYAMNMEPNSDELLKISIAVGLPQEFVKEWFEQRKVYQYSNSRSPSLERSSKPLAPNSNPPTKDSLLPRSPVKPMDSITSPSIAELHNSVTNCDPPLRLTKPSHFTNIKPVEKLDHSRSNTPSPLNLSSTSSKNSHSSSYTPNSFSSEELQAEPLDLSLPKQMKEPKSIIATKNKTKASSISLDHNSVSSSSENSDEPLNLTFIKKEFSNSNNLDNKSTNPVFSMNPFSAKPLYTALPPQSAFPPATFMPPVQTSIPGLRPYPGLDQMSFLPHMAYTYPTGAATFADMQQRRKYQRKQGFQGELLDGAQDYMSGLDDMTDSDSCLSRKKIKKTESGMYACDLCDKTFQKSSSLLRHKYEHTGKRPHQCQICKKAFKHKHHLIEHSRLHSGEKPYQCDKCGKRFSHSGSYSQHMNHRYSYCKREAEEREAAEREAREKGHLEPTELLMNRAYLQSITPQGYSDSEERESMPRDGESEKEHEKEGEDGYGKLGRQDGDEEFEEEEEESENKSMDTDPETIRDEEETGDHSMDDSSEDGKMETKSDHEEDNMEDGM
Chain of ZNF622 (Q969S3 whole entry, looked up): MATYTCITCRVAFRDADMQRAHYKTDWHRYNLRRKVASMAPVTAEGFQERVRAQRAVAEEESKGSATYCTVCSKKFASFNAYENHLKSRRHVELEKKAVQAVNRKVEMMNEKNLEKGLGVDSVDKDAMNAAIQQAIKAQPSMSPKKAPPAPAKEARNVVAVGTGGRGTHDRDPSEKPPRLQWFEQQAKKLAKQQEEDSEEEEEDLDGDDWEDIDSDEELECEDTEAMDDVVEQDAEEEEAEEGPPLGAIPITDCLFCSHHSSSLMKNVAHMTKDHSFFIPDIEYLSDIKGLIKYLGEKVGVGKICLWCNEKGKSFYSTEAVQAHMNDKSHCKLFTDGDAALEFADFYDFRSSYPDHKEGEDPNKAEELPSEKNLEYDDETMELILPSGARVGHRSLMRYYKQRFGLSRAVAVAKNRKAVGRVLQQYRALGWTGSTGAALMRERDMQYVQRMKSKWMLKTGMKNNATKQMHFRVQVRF
Chain of ZMAT2 (Q96NC0 whole entry, looked up): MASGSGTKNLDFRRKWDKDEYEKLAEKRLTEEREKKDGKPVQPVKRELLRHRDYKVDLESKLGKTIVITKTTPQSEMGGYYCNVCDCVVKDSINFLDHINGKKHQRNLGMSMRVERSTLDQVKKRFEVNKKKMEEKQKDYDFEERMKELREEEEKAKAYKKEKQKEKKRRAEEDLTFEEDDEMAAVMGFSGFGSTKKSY
Chain of ZER1 (Q7Z7L7 whole entry, looked up): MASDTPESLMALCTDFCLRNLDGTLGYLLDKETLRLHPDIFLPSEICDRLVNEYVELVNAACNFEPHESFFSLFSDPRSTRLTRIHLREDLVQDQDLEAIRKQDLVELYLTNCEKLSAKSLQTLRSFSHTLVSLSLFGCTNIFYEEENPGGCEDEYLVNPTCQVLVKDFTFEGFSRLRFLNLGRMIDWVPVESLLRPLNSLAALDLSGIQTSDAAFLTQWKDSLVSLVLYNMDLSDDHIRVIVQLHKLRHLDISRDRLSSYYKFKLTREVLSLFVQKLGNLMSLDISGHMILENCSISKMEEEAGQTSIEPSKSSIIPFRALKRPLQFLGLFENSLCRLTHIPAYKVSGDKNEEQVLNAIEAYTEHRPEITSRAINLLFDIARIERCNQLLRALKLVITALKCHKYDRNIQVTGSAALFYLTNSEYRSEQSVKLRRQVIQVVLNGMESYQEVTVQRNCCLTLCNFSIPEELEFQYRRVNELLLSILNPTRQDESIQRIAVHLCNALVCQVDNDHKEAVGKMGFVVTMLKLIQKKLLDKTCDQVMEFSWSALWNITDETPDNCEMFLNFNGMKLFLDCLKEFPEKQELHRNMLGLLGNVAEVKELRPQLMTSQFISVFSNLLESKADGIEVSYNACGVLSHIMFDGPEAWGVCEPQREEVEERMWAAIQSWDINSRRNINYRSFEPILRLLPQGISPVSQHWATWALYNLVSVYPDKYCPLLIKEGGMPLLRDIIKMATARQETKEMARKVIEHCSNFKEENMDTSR
Chain of ZNF609 (O15014 whole entry, looked up): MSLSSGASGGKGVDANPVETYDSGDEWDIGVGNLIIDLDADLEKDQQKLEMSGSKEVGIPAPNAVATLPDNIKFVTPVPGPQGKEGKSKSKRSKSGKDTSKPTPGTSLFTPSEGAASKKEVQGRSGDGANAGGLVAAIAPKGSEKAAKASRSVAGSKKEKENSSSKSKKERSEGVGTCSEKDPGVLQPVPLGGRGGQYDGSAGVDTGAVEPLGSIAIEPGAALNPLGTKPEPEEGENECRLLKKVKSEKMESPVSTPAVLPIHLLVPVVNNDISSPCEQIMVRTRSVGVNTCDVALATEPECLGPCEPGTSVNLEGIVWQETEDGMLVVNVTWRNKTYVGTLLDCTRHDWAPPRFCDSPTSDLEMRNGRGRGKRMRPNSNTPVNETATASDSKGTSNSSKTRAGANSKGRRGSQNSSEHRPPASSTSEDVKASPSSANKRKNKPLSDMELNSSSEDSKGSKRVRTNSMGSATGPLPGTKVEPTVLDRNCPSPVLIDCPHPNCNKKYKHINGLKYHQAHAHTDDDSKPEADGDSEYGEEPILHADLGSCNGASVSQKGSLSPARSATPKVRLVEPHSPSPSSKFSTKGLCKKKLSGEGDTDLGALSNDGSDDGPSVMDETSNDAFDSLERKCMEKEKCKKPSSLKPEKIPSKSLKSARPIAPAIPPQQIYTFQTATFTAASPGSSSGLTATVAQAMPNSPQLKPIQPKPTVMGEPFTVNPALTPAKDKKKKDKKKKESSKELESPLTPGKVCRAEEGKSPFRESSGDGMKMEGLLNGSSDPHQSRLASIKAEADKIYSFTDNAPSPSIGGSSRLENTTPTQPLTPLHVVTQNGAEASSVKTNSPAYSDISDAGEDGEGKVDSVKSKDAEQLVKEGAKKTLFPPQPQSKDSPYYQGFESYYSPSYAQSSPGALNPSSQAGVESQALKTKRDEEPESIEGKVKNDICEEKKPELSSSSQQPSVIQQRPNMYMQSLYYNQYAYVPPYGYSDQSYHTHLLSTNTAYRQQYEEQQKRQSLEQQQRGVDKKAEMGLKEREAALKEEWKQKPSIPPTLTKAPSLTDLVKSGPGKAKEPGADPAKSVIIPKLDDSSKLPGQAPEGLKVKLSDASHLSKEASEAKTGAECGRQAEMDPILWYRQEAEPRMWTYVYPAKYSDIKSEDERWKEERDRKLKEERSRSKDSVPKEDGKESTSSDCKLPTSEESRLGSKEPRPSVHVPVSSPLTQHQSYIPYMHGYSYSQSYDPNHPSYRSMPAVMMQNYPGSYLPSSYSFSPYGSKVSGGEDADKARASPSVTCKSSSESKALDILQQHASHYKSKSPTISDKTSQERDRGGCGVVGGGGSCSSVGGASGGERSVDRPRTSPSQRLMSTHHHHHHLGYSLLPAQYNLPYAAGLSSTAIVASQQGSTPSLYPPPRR
Chain of ZFAND6 (Q6FIF0 whole entry, looked up): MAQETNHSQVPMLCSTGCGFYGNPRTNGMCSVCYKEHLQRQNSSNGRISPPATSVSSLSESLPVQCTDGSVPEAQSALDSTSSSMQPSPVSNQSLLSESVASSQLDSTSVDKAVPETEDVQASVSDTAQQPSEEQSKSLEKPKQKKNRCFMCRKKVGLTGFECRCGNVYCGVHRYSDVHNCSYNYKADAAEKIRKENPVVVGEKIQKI

SMILES	log2 fold change (ZER1)	log2 fold change (ZFAND5)	log2 fold change (ZFAND6)	log2 fold change (ZFP91)	log2 fold change (ZFPL1)	log2 fold change (ZMAT2)	log2 fold change (ZMYM1)	log2 fold change (ZMYM3)	log2 fold change (ZNF143)	log2 fold change (ZNF217)	log2 fold change (ZNF239)	log2 fold change (ZNF277)	log2 fold change (ZNF511 isoform 1)	log2 fold change (ZNF512)	log2 fold change (ZNF579)	log2 fold change (ZNF609)	log2 fold change (ZNF622)	log2 fold change (ZRANB2)	log2 fold change (ZEB2)	log2 fold change (ZNF580)
CC(=O)c1cnc2ccc(-c3cc(Cl)c(O)c(Cl)c3)nc2c1N[C@H]1CC[C@H](CN(C)C)CC1	0.009	-0.025	0.041	0.018	0.023	-0.001	0.055	-0.004	-0.044	-0.125	-0.439	-0.017	-0.005	-0.15	-0.187	-0.071	0.096	0.017	–	–
Cc1ccc(NC(=O)c2cccc(C(C)(C)C#N)c2)cc1Nc1ccc2ncn(C)c(=O)c2c1	-0.041	-0.064	0.069	0.017	0.061	0.209	-0.071	-0.092	-0.023	0.075	-0.002	–	-0.026	–	0.043	-0.046	0.048	0.034	-0.027	-0.174
CN1CC[C@H](c2c(O)cc(O)c3c(=O)cc(-c4ccccc4Cl)oc23)[C@H](O)C1 [alvocidib]	-0.131	0.041	0.028	0.108	-0.038	0.047	0.016	0.14	-0.125	-0.164	0.226	0.169	-0.143	-0.002	-0.034	0.077	0.085	0.068	–	–
CS(=O)(=O)c1ccc(-c2cnc(N)c(C(=O)Nc3ccccc3)n2)cc1	0.034	-0.035	-0.036	-0.072	-0.045	-0.127	0.026	0.023	-0.014	-0.037	-0.06	–	-0.022	–	0.019	0.021	0.066	-0.013	0.025	-0.231
O=C(Nc1nc2ccccc2n1CCN1CCOCC1)c1cccc([N+](=O)[O-])c1 [IRAK-1-4 Inhibitor I]	0.025	0.057	0.032	-0.134	0.021	0.11	0.006	0.057	0.108	0.052	0.154	-0.346	–	–	-0.096	-0.031	0.004	-0.008	0.02	0.051
NC(=O)c1cnc(N[C@@H]2CCCC[C@@H]2N)nc1Nc1cccc(-n2nccn2)c1	-0.001	0.084	0.089	-0.001	0.054	0.079	-0.123	0.11	-0.106	-0.053	-0.092	0.067	-0.066	-0.005	0.067	0.015	-0.002	0.002	–	–
COc1cc(C(=O)O)ccc1NC(=O)[C@@H]1N[C@@H](CC(C)(C)C)[C@](C#N)(c2ccc(Cl)cc2F)[C@H]1c1cccc(Cl)c1F [idasanutlin]	-0.188	0.079	-0.096	0.029	-0.026	0.061	0.085	0	0.07	-0.027	-0.031	-0.003	0.128	0.3	-0.116	0.021	-0.031	0.024	–	–
NC(=O)Nc1cc(-c2cccc(F)c2)sc1C(=O)N[C@H]1CCCNC1	-0.046	-0.041	0.12	-0.044	-0.04	0.282 (active)	-0.108	-0.042	0.07	0.016	0.015	–	0.007	–	-0.008	0.061	-0.028	0.076	0.003	0.123
Cn1cc(-c2ccc3c(c2)CCN3C(=O)Cc2cccc(C(F)(F)F)c2)c2c(N)ncnc21	-0.021	-0.02	0.067	-0.161	0.049	-0.023	0.07	0.053	-0.129	0.142	0.306	-0.163	0.01	-0.86 (active)	0.059	-0.041	0.067	-0.013	–	–
CNc1nc(-c2ccc3c(N)n[nH]c3c2)cc(N2C[C@@H](C(=O)NC3CCCCC3)CC[C@H]2C)n1	-0.245	-0.072	-0.017	-0.007	-0.031	-0.058	-0.021	-0.004	-0.118	-0.183	-0.055	0.11	–	–	0.089	-0.004	-0.019	-0.066	-0.09	0.128
CCn1cc(-c2ccnc3[nH]c(-c4cccc(CN(C)C)c4)cc23)c(-c2ccc(NC(=O)N(C)C)cc2)n1	-0.16	-0.017	-0.009	0.07	0.032	0.022	0.141	0.018	-0.102	0.036	0.095	0.01	–	–	0.091	0.097	-0.077	0.022	–	0.092
COC(=O)N[C@@H](C)CNc1nccc(-c2cn(C(C)C)nc2-c2cc(Cl)cc(NS(C)(=O)=O)c2F)n1 [encorafenib]	0.01	-0.047	-0.019	0.038	-0.026	0.106	0.082	-0.032	0.014	-0.054	–	-0.259	-0.03	–	-0.187	-0.082	0.01	-0.066	–	0.143
COc1ccc(Cn2ccc3ccc(C(=O)NO)cc32)cc1	-0.236	-0.032	0.066	-0.076	0.074	0.378 (active)	-0.056	0	-0.035	-0.024	-0.178	-0.073	–	–	0.056	-0.034	-0.033	-0.022	-0.078	-0.134
O=C(CCCCCCNC(=O)c1cnc(N(c2ccccc2)c2ccccc2Cl)nc1)NO [citarinostat]	0.192	0	-0.081	-0.053	0.046	0.085	-0.07	-0.033	0.033	-0.004	–	0.306	0.054	–	-0.089	0.083	-0.011	-0.031	–	-0.013
Nc1ccccc1NC(=O)c1ccc(CNC(=O)OCc2cccnc2)cc1 [entinostat]	0.049	-0.031	-0.007	-0.054	-0.03	0.081	-0.012	-0.073	-0.012	0.075	-0.023	–	-0.078	–	-0.036	-0.061	-0.007	-0.024	-0.03	0
